Measurements from the supplement of paper PMC8866396.
± gives the standard deviation of the averaged measurements.

What was measured:
IL-6-GFP PC-9GR = test: cell viability (CCK-8 OD) relative to DMSO control (fraction of control); higher = more viable cells; conditions: compound concentration: 10 uM; treatment time: 48 h
Procedure, shortened: (§1)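 PC-9 and PC-9GR lung cancer cells expressing lentiviral IL-6-GFP were plated at 3000 cells/well in 96-well plates and treated for 48 h with each library compound at a final 10 μM. Viability was determined by CCK-8 absorbance as a ratio of each well's optical density to the vehicle control well.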

IL-6-GFP PC-9 = test: as above; conditions: compound concentration: 10 uM; treatment time: 48 h
Procedure, shortened: as §1

Row | Compound | cell viability (IL-6-GFP PC-9GR) | cell viability (IL-6-GFP PC-9)
1 | O=C(Oc1ccccc1C(=O)O)c1ccccc1O [Sasapyrine] | 0.988 ± 0.067 | 1.25 ± 0.019
2 | CC1(C)CCC(C)(C)c2cc(NC(=O)c3ccc(C(=O)O)cc3)ccc21 [Tamibarotene] | 1.55 ± 0.76 | 1.28 ± 0.11
3 | CN1CCC(NC(=O)Nc2ccc(C#N)cc2)CC1c1nc2ccccc2[nH]1 (configuration not stated) | 0.848 ± 0.016 | 1.21 ± 0.033
4 | COc1cc(C2Oc3cc(C4Oc5cc(O)cc(O)c5C(=O)C4O)ccc3OC2CO)ccc1O (configuration not stated) [Silibinin] | 1.36 ± 0.07 | 1.15 ± 0.099
5 | COC(=O)NC(C(=O)N1CCCC1c1ncc(-c2ccc(-c3ccc(-c4cnc(C5CCCN5C(=O)C(NC(=O)OC)C(C)C)[nH]4)cc3)cc2)[nH]1)C(C)C (configuration not stated) | 1.41 ± 0.14 | 1.18 ± 0.11
6 | CONC(=O)Nc1ccc(-c2sc3c(c2CN(C)C)c(=O)n(-c2ccc(OC)nn2)c(=O)n3Cc2c(F)cccc2F)cc1 [Relugolix] | 1.41 ± 0.42 | 1.01 ± 0.17
7 | Cc1cc(Nc2ncc(Cl)c(Nc3ccccc3S(=O)(=O)C(C)C)n2)c(OC(C)C)cc1C1CCNCC1 [Ceritinib (LDK378)] | 0.091 ± 0.015 | 0.0667 ± 0.041
8 | CC(CN1c2ccccc2Sc2ccccc21)N(C)C.Cl (configuration not stated) [Promethazine HCl] | 0.929 ± 0.013 | 1.05 ± 0.051
9 | Cc1cc(C(C)(C)C)cc(C)c1CC1=NCCN1 [Xylometazoline] | 0.674 ± 0.26 | 1.08 ± 0.14
10 | COc1ccc2cc1Oc1ccc(cc1)CC1c3c(cc4c(c3Oc3cc5c(cc3OC)CCN(C)C5C2)OCO4)CCN1C (configuration not stated) [Cepharanthine] | 0.8242 ± 0.0069 | 0.73 ± 0.15
11 | CC(Cn1ccc(-c2ccc(C#N)c(Cl)c2)n1)NC(=O)c1cc(C(C)O)[nH]n1 (configuration not stated) [Darolutamide (ODM-201)] | 0.858 ± 0.18 | 0.962 ± 0.21
12 | CCN(CC)CCNC(=O)c1c(C)[nH]c(/C=C2\C(=O)Nc3ccc(F)cc32)c1C.O=C(O)CC(O)C(=O)O [Sunitinib Malate] | 1.01 ± 0.063 | 0.453 ± 0.52
13 | CCC(C)C(=O)OC1CC(O)C=C2C=CC(C)C(CCC(O)CC(O)CC(=O)O)C21 (configuration not stated) [Pravastatin] | 1.48 ± 0.39 | 0.999 ± 0.22
14 | NC(CC(=O)N1CCn2c(nnc2C(F)(F)F)C1)Cc1cc(F)c(F)cc1F.O.O=P(O)(O)O (configuration not stated) [Sitagliptin phosphate monohydrate] | 0.836 ± 0.12 | 0.812 ± 0.47
15 | CC(C)c1nc(CN(C)C(=O)NC(CCN2CCOCC2)C(=O)NC(CCC(Cc2ccccc2)NC(=O)OCc2cncs2)Cc2ccccc2)cs1 (configuration not stated) [Cobicistat (GS-9350)] | 0.989 ± 0.11 | 1.14 ± 0.22
16 | O.S=c1nc[nH]c2nc[nH]c12 [6-Mercaptopurine (6-MP) Monohydrate] | 0.92 ± 0.11 | 0.978 ± 0.19
17 | Cc1nc2ccc(CN(C)c3ccc(C(=O)NC(CCC(=O)O)C(=O)O)s3)cc2c(=O)[nH]1 (configuration not stated) [Raltitrexed] | 0.5349 ± 0.0032 | 0.506 ± 0.17
18 | CC#CC(=O)N1CCCC1c1nc(-c2ccc(C(=O)Nc3ccccn3)cc2)c2c(N)nccn12 (configuration not stated) [Acalabrutinib (ACP-196)] | 1.04 ± 0.36 | 0.78 ± 0.084
19 | N.N.O=C([O-])C1(C(=O)[O-])CCC1.[Pt+2] [Carboplatin] | 1.19 ± 0.012 | 1.12 ± 0.074
20 | COc1cc(CNC(=O)CCCC/C=C\C(C)C)ccc1O [Zucapsaicin] | 0.332 ± 0.62 | 1.22 ± 0.092
21 | CNC(=O)c1c(C)oc2cc(Oc3ncnc4cc(OC)c(OC)cc34)ccc12 [Fruquintinib] | 1.04 ± 0.12 | 1.12 ± 0.08
22 | C=CC1=C(C)c2cc3nc(cc4[nH]c(cc5[nH]c(cc1n2)c(C)c5C=C)c(C)c4CCC(=O)O)C(CCC(=O)O)=C3C [Protoporphyrin IX] | 0.345 ± 0.26 | 0.995 ± 0.17
23 | CC1(C(=O)O)CCC2(C)CCC3(C)C(=CC(=O)C4C5(C)CCC(OC6OC(C(=O)O)C(O)C(O)C6OC6OC(C(=O)O)C(O)C(O)C6O)C(C)(C)C5CCC43C)C2C1.N.N (configuration not stated) [Diammonium Glycyrrhizinate] | 1.11 ± 0.22 | 1.19 ± 0.07
24 | CNC(=O)c1ccc(N2C(=S)N(c3ccc(C#N)c(C(F)(F)F)c3)C(=O)C2(C)C)cc1F [Enzalutamide (MDV3100)] | 1.04 ± 0.077 | 0.808 ± 0.099
25 | O=c1[nH]c(=O)n(C2CCCO2)cc1F (configuration not stated) | 1.11 ± 0.023 | 1.01 ± 0.013
26 | O=C([O-])Cc1ccccc1Nc1c(Cl)cccc1Cl.[K+] [Diclofenac Potassium] | 1.25 ± 0.21 | 1.13 ± 0.18
